# In PubChem BioAssay (Tox21):
# Results filed as inconclusive are left out. Entries that show only a call come without a potency. Calls of active or inactive are those of the source. The call rests on the fitted dose curve; in most records, active means well fitted cell-killing curve with a large enough effect in the repeat runs; inconclusive means weak or mixed curves; inactive means flat fitted curve, though single readings scatter.
# Assay: qHTS assay to identify small molecule antagonists of the estrogen receptor beta (ER-beta) signaling pathway - cell viability counter screen (AID 1259382); further: nearly all actives have a fitted effect of over 55% in size
# Conditions: ER-beta-UAS-bla HEK293T viability, CellTiter-Glo luminescence, 16 h; series mostly up to 92.4 µM
# Text: U.S. Tox21 Program National Center for Advancing Translational Sciences [NCATS] NIH Chemical Genomics Center [NCGC] U.S. Environmental Protection Agency [EPA] National Institutes of Environmental Health Sciences [NIEHS] National Toxicology Program [NTP] U.S. Food and Drug Administration [FDA] Tox21 Assay Overview: Estrogen receptor (ER), a nuclear hormone receptor, plays an important role in development, metabolic homeostasis and reproduction. Two subtypes of ER, ER-alpha and ER-beta, have similar expression patterns with some uniqueness in both types. Endocrine disrupting chemicals (EDCs) and their interactions with steroid hormone receptors like ER causes disruption of normal endocrine function. To identify the compounds that inhibit ER signaling, an ER-beta-UAS-bla GripTite cell line (Life Technologies, Madison, WI, USA) containing a beta-lactamase reporter gene under the control of an UAS response element was used to screen Tox21 10K compound library. The cytotoxicity of the Tox21 compound library against the ER-beta-bla cell line was tested in parallel by measuring the cell viability using CellTiter-Glo assay in the same wells.
# Tox21 Assay Protocol Summary: ER-beta-UAS-bla HEK293T cells were dispensed at 2,000 cells/4 uL of assay medium containing 2% charcoal stripped FBS per well into black wall/clear-bottom 1536-well plates using a Multidrop Combi (ThermoFisher Scientific, Waltham, MA) dispenser. After the assay plates were incubated at a 37C and 5% CO2 for 6 hr, 23 nL of compounds dissolved in DMSO, positive controls or DMSO only was transferred to the assay plate by a Pintool station (Kalypsys, San Diego, CA), followed by addition of 1 uL (1nM as final concentration) of 17-beta-estradiol (E2) in assay medium using a Flying Reagent Dispenser (FRD, Aurora Discovery, San Diego, CA). The plates were incubated at 37C and 5% CO2 for 16 hr. Then 1 uL of LiveBLAzer B/G FRET substrate was added using a Flying Reagent Dispenser, the plates were incubated at room temperature for 2 hours, and fluorescence intensity was measured by an Envision plate reader (PerkinElmer, Shelton, CT). For cell viability readout that measures cytotoxicity, 4 uL/well of CellTiter-Glo reagent was added into the assay plates using a FRD. After 30 min incubation at room temperature, the luminescence intensity in the plates was measured using a ViewLux (PerkinElmer) plate reader.
# Potency means the concentration at half of the fitted maximal effect.
Structure (SMILES),Potency,"activity change, negative = cytotoxicity"
CCN(CC)c1ccc(C(=C2C=CC(=[N+](CC)CC)C=C2)c2cc(S(=O)(=O)O)ccc2S(=O)(=O)[O-])cc1,inactive,
Cc1cccc(C)c1OCC(=O)N[C@@H](Cc1ccccc1)[C@@H](O)C[C@H](Cc1ccccc1)NC(=O)[C@H](C(C)C)N1CCCNC1=O,23.7 µM (active),
CCCCCCCCO[C@@H]1O[C@H](CO)[C@@H](O)[C@H](O)[C@H]1O,inactive,
CC1CCC(=O)C1=O (stereo not given),inactive,
CC(=O)[O][Al],inactive,
NCC(=O)O,,-1.05% [at 19 µM] (inactive)
COS(=O)(=O)C(F)(F)F,inactive,
CC1=CC=C(C(C)C)CC1,inactive,
O=C1C(O)=C(O)C(=O)C(O)=C1O,inactive,
O=C(OCCCCCCOC(=O)c1ccccc1)c1ccccc1,inactive,
COc1ccc(S(=O)(=O)N2C(=O)[C@@](c3ccccc3OC)(N3C[C@H](O)C[C@H]3C(=O)N(C)C)c3cc(Cl)ccc32)c(OC)c1,inactive,
CCOc1ccc(N=Nc2ccc(/C=C/c3ccc(N=Nc4ccc(OCC)cc4)cc3S(=O)(=O)O)c(S(=O)(=O)O)c2)cc1,inactive,
COc1cc2nc(N3CCN(C(=O)C4COc5ccccc5O4)CC3)nc(N)c2cc1OC (stereo not given),inactive,
C=CCOc1ccccc1OCC(O)CNC(C)C (stereo not given),inactive,
OC(CN1CCC(Cc2ccc(F)cc2)CC1)c1ccc(Cl)cc1 (stereo not given),inactive,
CCCNCC(O)COc1ccccc1C(=O)CCc1ccccc1 (stereo not given),23.7 µM (active),
CC1OC(=O)C(C)OC1=O (stereo not given),inactive,
CN(C)c1ccc(CCO)cc1,inactive,
C/C=C/C=C/CO,inactive,
O=C(O)C1(C(=O)O)CCC1.[NH2-].[NH2-].[Pt+2],inactive,

Structure (SMILES),Potency,"activity change, negative = cytotoxicity"
CCCCCCc1ccc(-c2ccc(C#N)cc2)cc1,inactive,
CCCCC1=NC2(CCCC2)C(=O)N1Cc1ccc(-c2ccccc2-c2nn[nH]n2)cc1,inactive,
O=C(O)c1ccco1,inactive,
CCOC(=O)C(F)(F)F,inactive,
C/C=C/C(=O)CC,,2.99% [at 19 µM] (inactive)
CC(C)(O)c1ccc(CNC(=O)c2cccnc2Oc2ccc(F)cc2)cc1,inactive,
CCCCC/C=C\C/C=C\CCCCCCCC(=O)NC(C)c1ccccc1 (stereo not given),inactive,
CCOC(=O)C(O)c1ccccc1 (stereo not given),inactive,
O=C(CS)Nc1ccccc1,inactive,
Cc1ccc(C(C)OC(=O)C2(C)CCC(C(=O)O)C2(C)C)cc1 (stereo not given),inactive,
CCN(CC)CCOC(=O)C(c1ccccc1)C1CCCCC1 (stereo not given),inactive,
O=C1OC(=O)C2C3C=CC(C3)C12 (stereo not given),inactive,
C=C(C)C(=O)OCC,inactive,
CCCCC(CC)CN1C(=O)C2C3C=CC(C3)C2C1=O (stereo not given),inactive,
CCC(CC)Nc1ccc(C)c(C)c1,inactive,
C=CC(=O)OCCOCCOCCOCCOC(=O)C=C,inactive,
COc1ccc(C(=O)Nc2nc3ccccc3c(NCc3ccccc3)c2C#N)cc1,inactive,
ClCCOCCOCCCl,inactive,
COc1cc(C(=O)OCCCN2CCCN(CCCOC(=O)c3cc(OC)c(OC)c(OC)c3)CC2)cc(OC)c1OC,inactive,
CCCCCCCCCCCCCCOS(=O)(=O)O,61.1 µM (active),
